Records with an inconclusive call do not appear. Calls of active or inactive are those of the source. The calls were made as follows: active = hit-call score of the fitted dose curve at least 0.9, where 1 is the maximum; inconclusive = response in the unintended direction; inactive = score below 0.9.

From PubChem BioAssay (EPA / NIEHS) come the findings set out here.

Chain of Voltage-gated inwardly rectifying potassium channel KCNH2 (Homo sapiens) (Q12809 whole entry, looked up): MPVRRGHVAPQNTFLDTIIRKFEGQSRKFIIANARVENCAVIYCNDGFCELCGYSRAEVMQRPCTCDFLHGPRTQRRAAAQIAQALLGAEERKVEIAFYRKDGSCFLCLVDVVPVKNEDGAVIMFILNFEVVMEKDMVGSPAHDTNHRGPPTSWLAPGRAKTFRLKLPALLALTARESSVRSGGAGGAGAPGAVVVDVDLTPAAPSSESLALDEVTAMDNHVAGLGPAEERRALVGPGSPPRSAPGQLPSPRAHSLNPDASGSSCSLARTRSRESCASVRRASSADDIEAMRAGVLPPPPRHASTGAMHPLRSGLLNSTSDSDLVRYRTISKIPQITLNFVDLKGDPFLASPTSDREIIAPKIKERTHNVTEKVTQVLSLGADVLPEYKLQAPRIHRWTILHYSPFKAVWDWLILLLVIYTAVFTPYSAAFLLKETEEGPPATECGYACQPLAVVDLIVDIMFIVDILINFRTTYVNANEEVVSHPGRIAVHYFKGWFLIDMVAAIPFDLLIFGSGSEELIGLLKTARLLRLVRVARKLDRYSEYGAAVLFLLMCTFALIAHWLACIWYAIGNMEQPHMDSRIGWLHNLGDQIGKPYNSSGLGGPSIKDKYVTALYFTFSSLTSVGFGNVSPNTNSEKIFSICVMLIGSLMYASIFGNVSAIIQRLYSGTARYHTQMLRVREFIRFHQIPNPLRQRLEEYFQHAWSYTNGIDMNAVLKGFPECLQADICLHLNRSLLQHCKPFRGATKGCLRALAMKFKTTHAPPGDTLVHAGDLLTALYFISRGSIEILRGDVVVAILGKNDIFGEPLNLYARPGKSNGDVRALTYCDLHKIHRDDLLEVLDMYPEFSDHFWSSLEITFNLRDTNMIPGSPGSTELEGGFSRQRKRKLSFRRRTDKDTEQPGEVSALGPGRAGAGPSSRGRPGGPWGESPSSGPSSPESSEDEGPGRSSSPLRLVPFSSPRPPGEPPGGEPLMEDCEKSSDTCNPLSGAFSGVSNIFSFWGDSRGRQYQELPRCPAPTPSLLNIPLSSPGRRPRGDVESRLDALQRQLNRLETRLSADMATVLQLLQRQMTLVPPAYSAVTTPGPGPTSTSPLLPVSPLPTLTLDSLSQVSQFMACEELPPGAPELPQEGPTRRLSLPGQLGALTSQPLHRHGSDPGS
Chain of Small conductance calcium-activated potassium channel protein 1 (Rattus norvegicus) (P70606 whole entry, looked up): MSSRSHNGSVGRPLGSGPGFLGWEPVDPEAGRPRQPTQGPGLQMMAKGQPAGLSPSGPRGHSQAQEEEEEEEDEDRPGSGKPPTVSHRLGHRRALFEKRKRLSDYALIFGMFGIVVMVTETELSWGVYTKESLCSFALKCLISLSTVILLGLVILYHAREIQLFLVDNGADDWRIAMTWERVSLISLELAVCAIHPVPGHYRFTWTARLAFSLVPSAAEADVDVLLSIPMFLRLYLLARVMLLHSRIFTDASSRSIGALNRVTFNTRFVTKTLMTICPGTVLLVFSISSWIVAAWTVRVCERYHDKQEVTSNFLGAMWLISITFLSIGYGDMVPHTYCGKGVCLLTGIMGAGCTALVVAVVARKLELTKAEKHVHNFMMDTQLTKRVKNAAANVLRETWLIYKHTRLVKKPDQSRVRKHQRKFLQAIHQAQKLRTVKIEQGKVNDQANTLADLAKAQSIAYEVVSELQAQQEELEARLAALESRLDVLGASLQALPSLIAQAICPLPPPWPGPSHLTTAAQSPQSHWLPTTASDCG
Chain of rat Peripheral-type Benzodiazepine Receptor (PBR), Tspo (gene 24230) (P16257 whole entry, looked up): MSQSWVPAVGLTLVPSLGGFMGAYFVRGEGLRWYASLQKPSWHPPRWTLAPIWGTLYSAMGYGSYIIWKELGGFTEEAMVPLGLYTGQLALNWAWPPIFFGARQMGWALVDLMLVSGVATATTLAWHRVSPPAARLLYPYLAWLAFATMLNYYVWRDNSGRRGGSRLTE
Chain of human Peripheral-type Benzodiazepine Receptor (PBR), TSPO (gene 706) (P30536 whole entry, looked up): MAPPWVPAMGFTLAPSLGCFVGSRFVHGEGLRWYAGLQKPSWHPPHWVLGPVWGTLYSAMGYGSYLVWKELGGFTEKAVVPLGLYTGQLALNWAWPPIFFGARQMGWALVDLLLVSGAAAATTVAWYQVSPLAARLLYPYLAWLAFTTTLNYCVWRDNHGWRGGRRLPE

The first assay addresses human Peripheral-type Benzodiazepine Receptor (PBR), TSPO (gene 706) (UniProt P30536). In words: NVS_MP_hPBR: NovaScreen (NVS) Membrane Protein Assay for human Peripheral-type Benzodiazepine Receptor (PBR) (AID 2283331).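 Also: hits reduce radioligand binding relative to DMSO baseline.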 In outline:
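Cell-free radioligand displacement, human colonic membranes, 1 h exposure. Filter radiodetection read-out. Single-concentration duplicates (25 uM), then concentration-response for actives; DMSO negative control.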
In the case of `O=C(Nc1ccccc1)c1ccccc1I`, the AC50 (as a rule, the concentration at which the activity in the assay is half-maximal) was 1.46 µM (active).

On to `CC(C)COC(=O)c1ccccc1C(=O)OCC(C)C`, for which the outcome was inactive. `Cc1cc(N=Nc2ccccc2C)ccc1N`: the AC50 is 36.2 µM (active). Still for that read-out and setting: the value for `Cc1ccc(N=C=O)cc1N=C=O` was 4.24 µM (active).

With `O=C(N[C@H](c1ccccc1)[C@@H]1CN2CCC1CC2)c1c(Cl)ccc(C(F)(F)F)c1Cl`, the molecule was called inactive. Turning to `CN(C)c1ccc(C(=O)c2ccc(N(C)C)cc2)cc1`, the concentration at half-maximal activity (AC50) was 10.2 µM (active). Take `CCCCCCCCn1sccc1=O`: the AC50 is 1.24 µM (active).

A further assay has as its target Voltage-gated inwardly rectifying potassium channel KCNH2 (Homo sapiens) (UniProt Q12809). Kind of assay: NVS_IC_hKhERGCh: NovaScreen (NVS) Ion Channel Assay for human Potassium Channel ERG (KhERGCh) (AID 2283333). In short, it runs like this: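 Membranes from CHO cells expressing human ERG; displacement of radioligand measured by filtration and scintillation after 0.75 h. Single-concentration duplicate screen at 25 uM, then concentration-response for actives; DMSO baseline.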
Take `Nc1ccc(N=Nc2ccccc2)cc1`: the molecule was called inactive.

For `CCC[CH2][Sn]([Cl])([CH2]CCC)[CH2]CCC`, the half-maximal activity concentration (AC50) is 4.03 µM (active). `O=C(N[C@H](c1ccccc1)[C@@H]1CN2CCC1CC2)c1c(Cl)ccc(C(F)(F)F)c1Cl`: the call was inactive. Same read-out and setting: next, `CC(C)(C)C(O)(CCc1ccc(Cl)cc1)Cn1cncn1` (stereo not given): “inactive”. In the case of `CCOC(=O)[C@]1(c2ccccc2)Oc2ccccc2[C@@H]1N`, the AC50 was 1.44 µM (active).

The next assay has as its target rat Peripheral-type Benzodiazepine Receptor (PBR), Tspo (gene 24230) (UniProt P16257). In words: NVS_MP_rPBR: NovaScreen (NVS) Membrane Protein Assay for rat Peripheral-type Benzodiazepine Receptor (PBR) (AID 2283335). In outline: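 Competitive displacement of specific radioligand from rat kidney membrane PBR, read by filtration and scintillation after 1 h. Compounds first tested at 25 uM in duplicate, then in concentration series; signal loss relative to DMSO.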
For the molecule `O=C(Nc1ccccc1)c1ccccc1I`, the AC50 is 1.61 µM (active). On the same count and under the same terms, the value for `Nc1ccc(N=Nc2ccccc2)cc1` was 11 µM (active).

`CC(C)COC(=O)c1ccccc1C(=O)OCC(C)C`: the result was inactive. In the case of `Cc1cc(N=Nc2ccccc2C)ccc1N`, the AC50 was 14 µM (active). On to `CCCCOC(=O)c1ccccc1C(=O)OCc1ccccc1`, for which the call was inactive. Regarding `COP(=S)(OC)SCN1C(=O)c2ccccc2C1=O`, the AC50 was 11.3 µM (active). With `O=C(N[C@H](c1ccccc1)[C@@H]1CN2CCC1CC2)c1c(Cl)ccc(C(F)(F)F)c1Cl`, the call was inactive. Consider `CC(C)(C)C(O)(CCc1ccc(Cl)cc1)Cn1cncn1` (stereo not given), for which the AC50 was 6.45 µM (active). `CN(C)c1ccc(C(=O)c2ccc(N(C)C)cc2)cc1`: the molecule was classed as inactive.

Another assay has as its target Small conductance calcium-activated potassium channel protein 1 (Rattus norvegicus) (UniProt P70606). In words: NVS_IC_rKCaCh: NovaScreen (NVS) Ion Channel Assay for rat Potassium Channel, Ca2+ Act., VI (KCaCh) (AID 2283336). In short, it runs like this: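 Filter-based scintillation counting of radioligand bound to rat forebrain membrane preparations, measured 1 h after compound addition. Primary screen used 25 uM in duplicate, with concentration-response follow-up; signal decrease relative to DMSO marks activity.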
Regarding `C[N+](C)(C)CC1CO1` (stereo not given), the result was inactive. Still for that read-out and setting: the value for `O=C(Oc1ccc(Br)cc1)N1CCN2CCC1CC2` was “inactive”.

Take `O=C(N[C@H](c1ccccc1)[C@@H]1CN2CCC1CC2)c1c(Cl)ccc(C(F)(F)F)c1Cl`: the result was inactive. On the same count and under the same terms, the value for `C[C@]12C=CC3=C4CCC(=O)C=C4CC[C@H]3[C@@H]1CC[C@@H]2O` was “inactive”.

Tested on in another assay: not listed separately
In words: NVS_IC_rCaBTZCHL: NovaScreen (NVS) Ion Channel Assay for Calcium Channel, Type L, Benzothiazepine Site (CaBTZCHL) (AID 2283337). In short, it runs like this:
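Test chemicals were added to rat cortical membranes and incubated 1.5 h with a tritiated or iodinated radioligand for the benzothiazepine site. Bound ligand was separated by filtration and counted. Actives from the 25 uM duplicate screen were retested in concentration series.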
Regarding `CCC[CH2][Sn]([Cl])([CH2]CCC)[CH2]CCC`, the AC50 is 16.2 µM (active). Still for that read-out and setting: next, `O=C(N[C@H](c1ccccc1)[C@@H]1CN2CCC1CC2)c1c(Cl)ccc(C(F)(F)F)c1Cl`: 3.07 µM (active); `CC(C)(C)C(O)(CCc1ccc(Cl)cc1)Cn1cncn1` (stereo not given): 16 µM (active). The same measure, in the same setting: the value for `CCOC(=O)[C@]1(c2ccccc2)Oc2ccccc2[C@@H]1N` was 7.25 µM (active); that for `CCCCCCCCn1sccc1=O` was 34.2 µM (active).
